Among the test systems are NCI-H23 lung; NCI-H226 lung; NCI-H322M lung; HOP-62 NSCLC; NCI-H460 lung; HOP-92 NSCLC; NCI-H522 lung; A549/ATCC NSCLC; 786-0 renal; COLO 205 colon; DU-145 prostate; K-562 leukemia; MALME-3M melanoma; MDA-MB-231 breast; RXF 393 renal; SF-268 CNS; SF-295 CNS; SF-539 CNS; UACC-257 melanoma; M14 melanoma.
What all share (experiment): NCI-60 one-dose screen, 48 h (100 = growth as untreated, 0 = no growth, -100 = all killed)
What all share (conditions): 10 µM unless noted

We go through eight compounds from PubChem BioAssay (NCI).

Compounds without any hit were thinned out: in the full panel of roughly 83,000, 20% have a hit.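 Interpretation: 100, growth as untreated; towards 0, rising growth inhibition; 0, no net growth; 0 to -100, cell death. Compounds scoring below 10 were considered active.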 Values without a mark were called inactive. The source made the active and inactive calls.

With `COc1ccc(/C=C(\C#N)c2cc3ccccc3n2C(C)=O)cc1`, the growth with NCI-H23 lung was 88.3%; in the test with NCI-H226 lung it was 102%; with NCI-H322M lung it was 94.6%; in the test with HOP-62 NSCLC, 93.3%; with NCI-H460 lung, 92.4%; in the test with HOP-92 NSCLC it was 99.2%. Further, the growth in the test on NCI-H522 lung was 70%; with A549/ATCC NSCLC, 83.5%; in the test on 786-0 renal it was 96.9%; in the test on COLO 205 colon, 97.3%; in the test with DU-145 prostate, 99.7%; with K-562 leukemia it was 25.1%. Also, the growth with MALME-3M melanoma was 83.8%; in the test with MDA-MB-231 breast it was 82%; in the test with RXF 393 renal, 88.3%; with SF-268 CNS it was 97.3%; in the test with SF-295 CNS it was 84%; in the test on SF-539 CNS it was 93.8%. Moreover, the figures for the growth with UACC-257 melanoma and in the test on M14 melanoma were 99.6% and 70.7%, respectively.

Take `CC(=O)Nc1cc(F)cc(C(F)(F)F)c1Cl`: the growth was 92.2% with NCI-H23 lung; 91% with NCI-H226 lung; 98.7% in the test on NCI-H322M lung; 99.3% with HOP-62 NSCLC; 98.6% in the test with NCI-H460 lung; 93.7% in the test with HOP-92 NSCLC. For the same compound, the growth was 100% in the test with NCI-H522 lung; 103% in the test on A549/ATCC NSCLC; 94.3% in the test with 786-0 renal; 109% with COLO 205 colon; 108% with DU-145 prostate; 112% with K-562 leukemia. Moreover, the growth in the test with MALME-3M melanoma is 100%; in the test with MDA-MB-231 breast, 110%; with RXF 393 renal it was 89.4%; with SF-268 CNS, 98.2%; in the test on SF-295 CNS, 102%; in the test with SF-539 CNS it was 97.6%. Further, the growth is 103% with UACC-257 melanoma and 99.2% in the test with M14 melanoma.

For the compound `COc1cc2c(cc1-c1c(C)noc1C)ncc1nc(C3CCC(F)(F)CC3)n([C@@H](C)COC(F)F)c12`, the growth in the test with NCI-H23 lung is 60.2%; in the test on NCI-H226 lung, 55%; with NCI-H322M lung it was 40.6%; with HOP-62 NSCLC, 31.7%; in the test with NCI-H460 lung it was 55.3%; in the test with HOP-92 NSCLC, 35.1%. Further, the growth is 31.5% in the test with NCI-H522 lung; 37.5% in the test on A549/ATCC NSCLC; 43.5% in the test with 786-0 renal; 23.5% in the test on COLO 205 colon; 66.9% in the test with DU-145 prostate; 25% in the test with K-562 leukemia. Further, the growth is 76.1% in the test with MALME-3M melanoma; 41.6% in the test with MDA-MB-231 breast; 54.7% in the test with RXF 393 renal; 67.8% with SF-268 CNS; 47.7% in the test with SF-295 CNS; 30.8% in the test with SF-539 CNS. The values for the growth with UACC-257 melanoma and in the test with M14 melanoma were 35.9% and 41.4%, respectively.

As to `Cc1ccc2oc(=O)cc(-c3sc(N4CCCCC4)nc3-c3ccccc3)c2c1`, the growth with NCI-H23 lung was 90.9%; in the test with NCI-H226 lung it was 90.4%; with NCI-H322M lung it was 81.8%; in the test on HOP-62 NSCLC it was 89.7%; in the test on NCI-H460 lung, 91.1%; in the test on HOP-92 NSCLC, 92.1%. Also, the growth in the test with NCI-H522 lung was 89%; in the test with A549/ATCC NSCLC, 99.6%; with 786-0 renal, 99.8%; with COLO 205 colon, 97.3%; in the test on DU-145 prostate it was 98.5%; with K-562 leukemia, 97.8%. Moreover, the growth with MALME-3M melanoma is 86%; in the test with MDA-MB-231 breast, 88.1%; in the test with RXF 393 renal, 101%; with SF-268 CNS, 87.9%; in the test with SF-295 CNS it was 102%; with SF-539 CNS, 94.7%. The figures for the growth in the test with UACC-257 melanoma and in the test on M14 melanoma were 105% and 97.3%, respectively.

Consider `CC1(C)C=CC[C@]2(C)[C@H]3CC[C@@H]4[C@H]5[C@H](C(=O)/C=C/c6cccnc6)CC[C@]5(CO)CC[C@@]4(C)[C@]3(C)CC[C@@H]12`, for which the growth in the test on NCI-H23 lung was -60% (active); in the test on NCI-H226 lung, -54.1% (active); in the test with NCI-H322M lung, 9.88% (active); with HOP-62 NSCLC, -81.3% (active); in the test on NCI-H460 lung, -62.4% (active); in the test with HOP-92 NSCLC, -92.7% (active). The growth is -73.7% (active) in the test on NCI-H522 lung; -41.5% (active) in the test with A549/ATCC NSCLC; -59.8% (active) in the test with 786-0 renal; -71.9% (active) in the test on COLO 205 colon; -94.2% (active) in the test on DU-145 prostate; -29.3% (active) with K-562 leukemia. Also, the growth with MALME-3M melanoma is -85% (active); in the test on MDA-MB-231 breast, -77.6% (active); in the test on RXF 393 renal, -86.7% (active); in the test on SF-268 CNS, -57.6% (active); with SF-295 CNS, -91.4% (active); in the test with SF-539 CNS, -96.2% (active). Moreover, the growth with UACC-257 melanoma is -49.7% (active); with M14 melanoma, -74.4% (active).

Consider `Nc1c2c(nc3ccc(Cl)cc13)CC(c1ccccc1)CC2=O` (stereo not given), for which the growth in the test with NCI-H23 lung is 58.6%; in the test on NCI-H226 lung it was 85%; in the test on NCI-H322M lung, 62.1%; in the test on HOP-62 NSCLC it was 53.9%; in the test with NCI-H460 lung, 15.2%; with HOP-92 NSCLC it was 84.6%. The growth in the test with NCI-H522 lung is 41.1%; in the test with A549/ATCC NSCLC, 56.7%; in the test on 786-0 renal, 55.1%; in the test on COLO 205 colon, 39.3%; in the test with DU-145 prostate, 63.9%; in the test with K-562 leukemia, 18%. The growth is 40.3% with MALME-3M melanoma; 66.8% in the test on MDA-MB-231 breast; 55.8% with RXF 393 renal; 64.1% in the test with SF-268 CNS; 24.5% in the test with SF-295 CNS; 38.5% in the test with SF-539 CNS. Also, the growth was 64% with UACC-257 melanoma and 13.9% with M14 melanoma.

As for `C=C(C)[C@@H]1CC[C@]2(C(=O)O)CC[C@]3(C)[C@H](CC[C@@H]4[C@@]5(C)C/C(=C/c6cccc(I)c6)C(=O)C(C)(C)[C@@H]5CC[C@]43C)[C@@H]12`, the growth in the test on NCI-H23 lung was 20.3%; in the test with NCI-H226 lung it was 31.5%; with NCI-H322M lung it was 37.2%; in the test with HOP-62 NSCLC it was 21.8%; in the test on NCI-H460 lung it was 11.8%; in the test with HOP-92 NSCLC, 16%. Moreover, the growth in the test on NCI-H522 lung is 10%; in the test with A549/ATCC NSCLC, 17.2%; in the test with 786-0 renal it was 25%; in the test on COLO 205 colon, 28%; in the test on DU-145 prostate it was 28.7%; in the test with K-562 leukemia, 12.5%. The growth in the test with MALME-3M melanoma is 53.3%; in the test with MDA-MB-231 breast, 56%; in the test on RXF 393 renal, 51.9%; in the test with SF-268 CNS it was 25.5%; in the test with SF-295 CNS, 26.7%; in the test on SF-539 CNS, 48.3%. The growth is 20.7% with UACC-257 melanoma and 30.3% with M14 melanoma.

In the case of `CCOc1ccc(NC(=O)c2ccoc2COc2ccccc2)cc1`, the growth in the test with NCI-H23 lung is 103%; with NCI-H226 lung, 111%; in the test with NCI-H322M lung, 99.7%; in the test on HOP-62 NSCLC, 111%; with NCI-H460 lung, 112%; with HOP-92 NSCLC, 95.2%. Moreover, the growth is 93.9% in the test on NCI-H522 lung; 103% in the test with A549/ATCC NSCLC; 105% in the test with 786-0 renal; 123% in the test on COLO 205 colon; 106% in the test with DU-145 prostate; 88.8% in the test on K-562 leukemia. For the same compound, the growth was 100% with MALME-3M melanoma; 98.7% with MDA-MB-231 breast; 106% in the test with RXF 393 renal; 97.8% in the test on SF-268 CNS; 101% in the test with SF-295 CNS; 98.5% with SF-539 CNS. The growth in the test on UACC-257 melanoma was 106%; in the test with M14 melanoma it was 104%.
